For 40 molecules, growth results are on record in PubChem BioAssay (NCI).

Compounds without any hit were thinned out: in the full panel of roughly 83,000, 20% have a hit.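 Activity criterion: percent growth below 10, measured after cells in 96-well plates were exposed to a single compound concentration for 48 hours.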 The source made the active and inactive calls.

For the assay, the system named is NCI-H226 lung. Nature of the assay: NCI-60 one-dose screen, 48 h (100 = growth as untreated, 0 = no growth, -100 = all killed). Particulars: 10 µM unless noted. How it is done:
Growth inhibition of the NCI-H226 human Non-Small Cell Lung tumor cell line is measured as a screen for anti-cancer activity. Cells are grown in 96 well plates and exposed to the test compound for 48 hours. Compounds are tested at a single concentration, which is 10^-5 M for most compounds. The reported endpoint is percent growth (GI% or GIPRCNT), where numbers from 0 - 100% represent growth inhibition, and numbers from -100% - 0 represent cell death. For example, a value of 40 represents 60% growth inhibition. A value of 0 means no net growth occurred over the course of the experiment. A value of -40 indicates 40% of cells at the beginning of the experiment died by the end of the experiment. A value of -100 means all cells are dead at the end of the experiment.
NCI-60 Human Tumor Cell Lines Screen was performed using the standard one-dose NCI protocol, which is described in more detail at https://dtp.cancer.gov/discovery_development/nci-60/default.htm.
Compounds with GIPRCNT values below 10 were considered active. Activity score was based on GIPRCNT using the following formula: […]
Score is 0 for GIPRCNT values of 100 or above, 50 for GIPRCNT values of 0, and 100 for GIPRCNT values of -100.
With `CC(=O)Nc1cccc(-c2ccc3c(c2)NC(=O)/C3=C\c2ccc[nH]2)c1`, the growth is 52.7% (inactive).

`N#C/C(=C\c1ccc([N+](=O)[O-])s1)c1nc2cc(Cl)ccc2s1`: the growth is -74.1% (active).

As to `c1ccc(Cn2cnc3ccc(-c4nc(-c5ccc6c(c5)ncn6C5CCCCC5)cn5ccnc45)cc32)cc1`, the growth was -63.1% (active).

For `COc1cccc(-c2cc(C(=O)Nc3ccc(/C=C/c4ccc(OC5CCN(C)CC5)cc4)cc3)ccc2OC)c1`, the growth was 76.2% (inactive).

On to `CCNc1nc2ccc(Nc3ccnc4cc(Cl)ccc34)cc2[nH]1`, for which the growth is 94.8% (inactive).

With `CCCCC[n+]1ccc(SCC(=O)N(C)c2ccc(Oc3ccccc3)cc2)c2ccccc21`, the growth was 106% (inactive).

Take `CC(=O)OC[C@]12CC[C@@H](C(=O)CBr)[C@@H]1[C@H]1CC[C@@H]3[C@@]4(C)CC[C@H](OC(C)=O)C(C)(C)[C@@H]4CC[C@@]3(C)[C@]1(C)CC2`: the growth is 100% (inactive).

In the case of `CC(Oc1ccc(C(=O)O)cc1C(F)(F)F)c1ccc(Oc2ccccc2)cn1` (stereo not given), the growth was 97.6% (inactive).

For `OC(c1cccc(C(F)(F)F)c1)c1cnccc1NC1CCCCC1` (stereo not given), the growth was 82.9% (inactive).

Turning to `COc1ccc(/C=C2\Oc3cc(OCCCN4CCCCC4)ccc3C2=O)cc1OC`, the growth is 90% (inactive).

`CCCCCN1C=C/C(=C\C(=O)N2CCCc3ccccc32)c2ccccc21`: the growth was 79.3% (inactive).

For `CCNc1nc2cc(Nc3ccnc4cc(Cl)ccc34)ccc2o1`, the growth was 79.6% (inactive).

Take `O=C(CCN1CCCC1)Nc1ccc2c(Nc3ccc(Br)cc3)c3ccccc3nc2c1`: the growth was 62% (inactive).

As to `COc1ccc(C(=O)C2C(C#N)C(C#N)C3c4ccccc4C=CN23)cc1` (stereo not given), the growth is 74.7% (inactive).

As to `CCOC(=O)c1cc(C(=O)c2cc(OC)cc(OC)c2)n2ccc3ccccc3c12`, the growth is 91.8% (inactive).

Consider `COc1cc2c(cc1OC)C(=O)/C(=C/c1cc(C)c(O)c(C)c1)S2`, for which the growth is 55.7% (inactive).

With `CNC(=O)c1cc(Cn2nc(C)c(NC(=O)Nc3ccc(Cl)c(C(F)(F)F)c3)c2C)ccn1`, the growth was 96.6% (inactive).

Turning to `CCN(c1ccccc1)S(=O)(=O)c1cc([N+](=O)[O-])ccc1Cl`, the growth was 36.4% (inactive).

Consider `COC(=O)C(OC(C)=O)C(OC(C)=O)c1ccc(OC)c(OC)c1` (stereo not given), for which the growth is 98.4% (inactive).

With `COc1cccc(/C=N/NC(=O)c2cnn3c2NC(c2ccccc2)C3)c1Oc1ccccc1` (stereo not given), the growth was 97.7% (inactive).

For `CC(Sc1nc2ccccc2c(=O)n1CCc1ccc(S(N)(=O)=O)cc1)C(=O)Nc1ccc(Cl)cc1` (stereo not given), the growth is 76.6% (inactive).

As for `CC(C)c1ccc(Nc2ccc3c(OCCCN4CCN(C)CC4)cccc3n2)cc1`, the growth was 83.9% (inactive).

`O=C(Nc1ncc(Cc2cc(Cl)ccc2Cl)s1)c1cccs1`: the growth is 81% (inactive).

For `COc1ccc(OC)c(-c2cc(-c3ccc(Cl)cc3)c3c(N)c(C(=O)c4ccc(Cl)cc4)sc3n2)c1`, the growth is 96.1% (inactive).

Consider `COc1cc(F)c(/C=C/c2cc(/C=C/c3cc(OC)c(OC)cc3F)on2)cc1OC`, for which the growth was 56.8% (inactive).

Regarding `CC(C)(C)c1ccc(NS(=O)(=O)c2ccc3nc(NC(=O)c4cnccn4)[nH]c3c2)cc1`, the growth was 44.3% (inactive).

Regarding `CC(=O)Oc1ccc(/C=N/NC(N)=S)nc1`, the growth is 32.1% (inactive).

Consider `Cc1ccc(S(=O)(=O)Nn2c3c(cc(-c4nc5ccccc5s4)c2=O)CCCCCC3)cc1`, for which the growth was 76.6% (inactive).

Consider `CN1CCN(C(=O)[C@]23CCC(C)(C)C[C@H]2C2=CC[C@@H]4[C@@]5(C)C/C(=C/c6ccncc6)C(=O)C(C)(C)[C@@H]5CC[C@@]4(C)[C@]2(C)CC3)CC1`, for which the growth was 68.7% (inactive).

`COc1cc2oc(-c3cccc(C(=O)Nc4ccc(Cl)cc4)c3)cc(=O)c2c(O)c1OC`: the growth was 66.4% (inactive).

For `O=S(=O)(NCCNc1nccc(-c2c(-c3cccc(O)c3)nc3occn23)n1)c1ccccc1`, the growth was 104% (inactive).

`O=C(CCN1CCCC1)Nc1ccc2c(NCc3ccccc3)c3ccccc3nc2c1`: the growth is -2.39% (active).

On to `COc1cc2c(c(O)c1Cl)C(=O)c1c(O)cc(C[C@H](C)O)cc1[C@H]2[C@H]1c2cc(C[C@H](C)O)cc(O)c2C(=O)c2c1cc(OC)c(Cl)c2O`, for which the growth is 19% (inactive).

As to `C=C1C(=O)O[C@H]2[C@H]1CC/C(COC(=O)NCC(C)c1ccc(CC(C)C)cc1)=C\CC[C@@]1(C)O[C@@H]21` (stereo not given in full), the growth was 61.4% (inactive).

With `O=C(c1nnc(Nc2ccccc2Br)o1)c1c[nH]c2ccccc12`, the growth was 85.6% (inactive).

Take `Cc1cccc(NC(=O)Nc2ccc(-n3cnc4cc(-c5ccc(O)cc5)ccc43)cc2)c1`: the growth is 62.6% (inactive).

Turning to `Cc1cccc(-c2cn3ccnc3c(-c3ccc4ncn(Cc5ccccc5)c4c3)n2)c1`, the growth is 98.8% (inactive).

As to `COc1cccc2c1c1nc3cc(C)c(C)cc3nc1n2CCN(C)C`, the growth is -6.81% (active).

Consider `COc1cccc(-c2nc3occn3c2-c2ccnc(NCCNS(=O)(=O)c3cccc4ccccc34)n2)c1`, for which the growth is 99.6% (inactive).

For the molecule `COc1ccc(-c2nc3sccn3c2/C=C/C(=O)c2ccc3c(c2)OCO3)cc1`, the growth was 84.7% (inactive).
